Seven molecules from PubChem BioAssay (NCATS) can be followed below.

Inconclusive results are not listed. The source made the active and inactive calls. Calls come from the whole dose curve; as a rule, active = well fitted curve in the direction sought with a large enough effect; inconclusive = small, poorly fitted or top-dose-only effect, or another doubt; inactive = no such curve, though single readings can be large; an effect the other way counts as inactive or inconclusive.

In experiment [1] the target is Glutathione peroxidase 1 (Homo sapiens) (UniProt P07203). In words: Primary qHTS Assay for Inhibitors of Recombinant Selenoprotein Glutathione Peroxidase 1 (GPX1) (AID 1845191). Note: nearly all actives have a fitted effect of over 65% in size. Put shortly: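 GR-coupled readout: NADPH consumption tracked by fluorescence, ex 340/em 450 nm, at t=0 and after 15 min at RT. Final mix 10 nM GPX1, 1 mM GSH, 0.5 mM CHP, 0.5 mM NADPH, 100 nM GR, 0.01% BSA, following 30 min enzyme–compound preincubation.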
Chain of Glutathione peroxidase 1 (Homo sapiens) (P07203 whole entry, looked up): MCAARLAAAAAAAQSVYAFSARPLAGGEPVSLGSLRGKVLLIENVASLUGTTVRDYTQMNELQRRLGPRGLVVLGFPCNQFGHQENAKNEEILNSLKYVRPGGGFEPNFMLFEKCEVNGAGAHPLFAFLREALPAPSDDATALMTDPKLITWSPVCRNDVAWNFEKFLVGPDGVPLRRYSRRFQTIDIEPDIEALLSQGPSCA

In experiment [2] the target is Phospholipid hydroperoxide glutathione peroxidase GPX4 (Homo sapiens) (UniProt P36969). Description: Primary qHTS Assay for Inhibitors of Recombinant Selenoprotein Glutathione Peroxidase 4 (GPX4) (AID 1845192). Note: nearly all actives have a fitted effect of over 65% in size. Put shortly:
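Steps: GPX4 plus compound, 30 min RT; add GR/GSH/NADPH master mix; start with cumene hydroperoxide; read 340/450 nm fluorescence at 0 and 15 min. Finals were 200 nM GPX4, 1 mM GSH, 0.5 mM CHP, 0.5 mM NADPH, 100 nM GR.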
For orientation: In qHTS, concentration-response curves come from the screen itself.

Experiment [3] in a line: Quantitative High-Throughput drug screen in 47 multiple myeloma cell lines against the NCATS MIPE library collection: Delta47_JCRB cell viability assay (AID 1918925; note: nearly all actives have a fitted effect of over 45% in size; note: potency is the fitted concentration of half-maximal effect). Summed up:
(§1)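 Inhibition of cell viability is measured here. Each line was plated at 500 cells per well, treated with MIPE 4.0 drugs, kept 48 hours at 37C, then assayed for ATP content by CellTiter-Glo luminescence.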

The nature of experiment [4]: Quantitative High-Throughput drug screen in 47 multiple myeloma cell lines against the NCATS MIPE library collection: AMO1_DSMZ cell viability assay (AID 1918927; note: nearly all actives have a fitted effect of over 30% in size; note: potency is the fitted concentration of half-maximal effect). Summed up: as §1
Experiment [5] is described as follows: Quantitative High-Throughput drug screen in 47 multiple myeloma cell lines against the NCATS MIPE library collection: ARP1_JJKsccF8 cell viability assay (AID 1918928; note: nearly all actives have a fitted effect of over 40% in size; note: potency is the fitted concentration of half-maximal effect). Put shortly:
(§2)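 Cell viability inhibition in this qHTS is measured via ATP content (CellTiter-Glo) after 48 h drug exposure at 37 °C. Wells hold 500 cells; DMSO-treated wells define 100% and medium-only wells 0%.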

A short description of experiment [6]: Quantitative High-Throughput drug screen in 47 multiple myeloma cell lines against the NCATS MIPE library collection: ARD_JJKsccE7 cell viability assay (AID 1918929; note: potency is the fitted concentration of half-maximal effect). Put shortly: as §1
Experiment [7] is described as follows: Quantitative High-Throughput drug screen in 47 multiple myeloma cell lines against the NCATS MIPE library collection: Karpas620_DSMZ cell viability assay (AID 1918959). Note: nearly all actives have a fitted effect of over 30% in size. Note: potency is the fitted concentration of half-maximal effect. Put shortly:
(§3)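 We plated 500 myeloma cells per well, pinned in MIPE 4.0 compounds, and incubated for 48 hours at 37C. ATP was then quantified with CellTiter-Glo, with DMSO and media-only wells defining 100% and 0%.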

Experiment [8] is described as follows: Quantitative High-Throughput drug screen in 47 multiple myeloma cell lines against the NCATS MIPE library collection: KMM1_JCRB cell viability assay (AID 1918960). Note: nearly all actives have a fitted effect of over 30% in size. Note: potency is the fitted concentration of half-maximal effect. Put shortly:
as §2

Experiment [9] in a line: Quantitative High-Throughput drug screen in 47 multiple myeloma cell lines against the NCATS MIPE library collection: KHM11_PLB cell viability assay (AID 1918962). Note: nearly all actives have a fitted effect of over 35% in size. Put shortly:
as §3

A short description of experiment [10]: Quantitative High-Throughput drug screen in 47 multiple myeloma cell lines against the NCATS MIPE library collection: JIM3_ECACC cell viability assay (AID 1918963; note: nearly all actives have a fitted effect of over 35% in size; note: potency is the fitted concentration of half-maximal effect). Put shortly: as §3
A short description of experiment [11]: Quantitative High-Throughput drug screen in 47 multiple myeloma cell lines against the NCATS MIPE library collection: JIM1_ECACC cell viability assay (AID 1918964; note: potency is the fitted concentration of half-maximal effect). Put shortly: as §1
A short description of experiment [12]: Quantitative High-Throughput drug screen in 47 multiple myeloma cell lines against the NCATS MIPE library collection: INA6_PLB cell viability assay (AID 1918965; note: nearly all actives have a fitted effect of over 55% in size; note: potency is the fitted concentration of half-maximal effect). Summed up:
(§4)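 Viability readout: CellTiter-Glo luminescence following 5 min room-temperature incubation with reagent. Prior exposure: 48 h, 37C, humidified 5% CO2, 500 cells per well.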

Experiment [13] concerns the target Luciferin 4-monooxygenase (Photinus pyralis) (UniProt P08659). Description: Primary firefly luciferase (FLuc) qHTS assay for identification of artifact compounds. (AID 1845220). Note: nearly all actives have a fitted effect of over 60% in size. The following applies: outcome: dose series up to 54.1 µM unless noted. Summed up: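 D-luciferin and ATP (10 uM each, final) in Tris acetate buffer pH 7.6 were incubated with compounds for 15 min at room temperature. The reaction was started with 10 nM Photinus pyralis luciferase and luminescence read after 5 min. Percent inhibition was fitted to a 4-parameter Hill equation.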

Experiment [14] concerns Nanoluciferase (engineered Oplophorus gracilirostris luciferase). In words: Primary Nanoluciferase (NLuc) qHTS assay for identification of artifact compounds. (AID 1845222). Summed up:
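Diluted conditioned medium from NLuc-expressing S16 cells treated with compounds for 15 min at room temperature, then Nano-Glo substrate added; luminescence read after 5 min. Percent inhibition versus no-enzyme and DMSO controls fitted to 4-parameter Hill equation.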

Experiment [15] can be described thus: Primary redox qHTS assay for identification of artifact compounds. (AID 1845223). Put shortly: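 Redox-cycling detection via DTT (250 uM final) oxidation coupled to Amplex Red (25 uM)/HRP (250 mU/mL) in HBSS. 15 min preincubation plus 30 min after DTT, room temperature. Ex/Em 525/598 nm; 4-parameter Hill fit against DMSO and 10 uM DA3003.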
Experiment [16] in a line: Quantitative High-Throughput drug screen in 47 multiple myeloma cell lines against the NCATS MIPE library collection: FR4_PLB cell viability assay (AID 1918924; note: nearly all actives have a fitted effect of over 35% in size; note: potency is the fitted concentration of half-maximal effect). Put shortly: as §3
A short description of experiment [17]: Quantitative High-Throughput drug screen in 47 multiple myeloma cell lines against the NCATS MIPE library collection: EJM_DSMZ cell viability assay (AID 1918926; note: nearly all actives have a fitted effect of over 30% in size). Summed up: as §1
Experiment [18] can be described thus: Primary fluorescence-based thiol-reactive (MSTI) qHTS assay for identification of artifact compounds. (AID 1845221).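 Note: thiol-reactive compounds lower the probe fluorescence signal; nearly all actives have a fitted effect of over 65% in size.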 Summed up:
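qHTS titration of compound; 4 uM MSTI, PBS pH 7.4, 2% DMSO; 1 h RT, dark; fluorescence 525/598 nm; normalized to Acetyl-MSTI and MSTI; 4-parameter Hill fit.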

The nature of experiment [19]: Quantitative High-Throughput drug screen in 47 multiple myeloma cell lines against the NCATS MIPE library collection: Karpas417_ECACC cell viability assay (AID 1918961). Note: potency is the fitted concentration of half-maximal effect. As to conditions: Karpas417 myeloma viability, CellTiter-Glo ATP luminescence, 48 h; viability (% of DMSO): at 45.8 µM (top of the series). Put shortly: as §4
(In ATP-based viability assays light output follows the ATP content of the culture.)

Chain of Phospholipid hydroperoxide glutathione peroxidase GPX4 (Homo sapiens) (P36969 whole entry, looked up): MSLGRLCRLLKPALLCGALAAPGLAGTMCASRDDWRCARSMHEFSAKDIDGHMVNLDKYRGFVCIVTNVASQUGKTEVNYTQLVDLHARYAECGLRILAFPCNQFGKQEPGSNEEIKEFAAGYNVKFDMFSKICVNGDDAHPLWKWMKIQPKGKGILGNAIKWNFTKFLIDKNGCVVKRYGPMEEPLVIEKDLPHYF

Take `COc1ccc(C(=O)c2c(C)n(CCN3CCOCC3)c3cc(I)ccc23)cc1`: the Potency result in experiment [1], in [2] and in [9] was “inactive” in each case. The Potency in experiment [3] is 16.6 µM (active); in [4], 11.8 µM (active); in experiment [5] it was 23.5 µM (active); in experiment [6], 18.7 µM (active); in experiment [7], 18.7 µM (active); in [8] it was 18.7 µM (active). In addition, the Potency is 13.2 µM (active) in experiment [10], 11.8 µM (active) in experiment [11] and 8.33 µM (active) in experiment [12].

In the case of `O=C(O)CNC(=O)c1c(O)c2ccccc2n(Cc2ccccc2)c1=O`, the Potency entry in [1], in experiment [2], in experiment [16], in experiment [3], in experiment [17] and in [4] was “inactive” each time. Besides, the Potency result in experiment [5], in experiment [6], in experiment [7], in experiment [8], in experiment [10] and in experiment [11] was “inactive” throughout. For the same molecule, the molecule was classed as inactive in experiment [13], in experiment [14] and in experiment [15].

As to `CCN1C[C@]2(OC(=O)c3ccccc3NC(C)=O)CC[C@H](OC)[C@@]34[C@H]5CC6[C@@H](OC)C[C@](O)(C(C[C@@H]23)[C@@H]14)[C@@]5(O)[C@@H]6OC`, the Potency result in experiment [1], in experiment [2], in [16], in [3], in [17] and in experiment [4] was “inactive” each time. The Potency entry in [5], in experiment [7], in experiment [8], in [10] and in experiment [12] was “inactive” throughout.

In the case of `O=C(NCC1CCOCC1)c1cnc(Nc2ccc(Cl)cc2Cl)nc1C(F)(F)F`, the Potency result in experiment [1], in experiment [2], in experiment [18], in experiment [17] and in [8] was “inactive” throughout. Moreover, the call in experiment [13], in experiment [14] and in experiment [15] was inactive. Moreover, the Potency in experiment [16] is 14.8 µM (active); in experiment [3] it was 7.43 µM (active); in experiment [4] it was 18.7 µM (active); in [7], 5.26 µM (active); in experiment [12], 18.7 µM (active).

For `CC(C)[C@H]1C(=O)N[C@H](CO)Cc2c[nH]c3cccc(c23)N1C`, the Potency entry in experiment [1], in experiment [2], in experiment [3], in [17], in experiment [4] and in experiment [5] was “inactive” throughout. Moreover, the Potency result in experiment [7] and in experiment [8] was “inactive” each time.

As for `NC1=NC(=O)N2CC12` (configuration not stated), the Potency result in experiment [1], in [2], in [16], in experiment [17] and in experiment [5] was “inactive” throughout. Also, the Potency is 10.5 µM (active) in [3]; 13.2 µM (active) in experiment [4]; 18.7 µM (active) in [6]; 9.35 µM (active) in experiment [7]; 11.8 µM (active) in [8]; 1.66 µM (active) in experiment [19]. The Potency was 13.2 µM (active) in [11] and 18.7 µM (active) in experiment [12].

As to `Clc1ccccc1C(c1ccccc1)(c1ccccc1)n1cccn1`, the Potency entry in experiment [1], in experiment [2], in experiment [16], in experiment [3], in experiment [6] and in experiment [7] was “inactive” each time. For the same molecule, the Potency result in experiment [9], in [10], in experiment [11] and in experiment [12] was “inactive” each time.
